# Rows were chosen to be rich in hits. Some 1.3% of all compounds tested hit in one or more screens of this group.
# CCT modulator: cytosolic chaperonin activity modulation; purified chaperonin ATPase assay, HTRF ADP detection, 30 min; AID 651819; activity change, % (no concentration beside the values), hits read low; 360,000 tested, 0.3% active; in the data active means activity change below about -30%
#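 ATPase activity: ADP formed was measured by HTRF Transcreener (665/615 nm ratio) after 30 min at 37 deg C with 10 uM ATP. Compounds screened at one 76 uM concentration against 40 or 20 nM TRiC in Tris pH 7.4/KCl/MgCl2/DTT buffer.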
# CtBP-E1A inh: inhibitors of CtBP/E1A interaction; AlphaScreen GST-E1A/His-CtBP binding, 1536-well; active compounds read low; activity change, % (concentration not given with the values); 340,000 tested, 0.49% active; AID 651724
#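 Homogeneous bead-based format: GST-tagged E1A captured on glutathione donor beads, His-tagged CtBP on nickel acceptor beads; compounds precede bead addition by 2 h at 37 °C.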
# pAkt inh: inhibitors of Akt phosphorylation; Neuro2A IGF-stimulated pAkt S473 HTRF, 20 min; active compounds read low; activity change, % for hits at 50 µM; 360,000 tested, 0.32% active; in the data active means activity change below about -80%; inconclusive means mostly about -51% to -80%
#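 Neuro2A cells in DMEM with 0.5% FBS, overnight at 37 deg C, given compound at single 50 µM final, then IGF (6 nM final) for 20 min at 37 deg C. Lysed; phospho-Akt Ser473 by HTRF after 24 h, 665/615 ratio.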
# Six1-Eya2 inh: blocks human Six1 binding to Eya2; 360,000 tested, 0.56% active; Q15475+O00167; AID 651725; activity change, % (concentration not given with the values); AlphaScreen GST-Six1/His-Eya2 binding, biochemical; active compounds read low
# Target sequence (O00167 whole entry, looked up): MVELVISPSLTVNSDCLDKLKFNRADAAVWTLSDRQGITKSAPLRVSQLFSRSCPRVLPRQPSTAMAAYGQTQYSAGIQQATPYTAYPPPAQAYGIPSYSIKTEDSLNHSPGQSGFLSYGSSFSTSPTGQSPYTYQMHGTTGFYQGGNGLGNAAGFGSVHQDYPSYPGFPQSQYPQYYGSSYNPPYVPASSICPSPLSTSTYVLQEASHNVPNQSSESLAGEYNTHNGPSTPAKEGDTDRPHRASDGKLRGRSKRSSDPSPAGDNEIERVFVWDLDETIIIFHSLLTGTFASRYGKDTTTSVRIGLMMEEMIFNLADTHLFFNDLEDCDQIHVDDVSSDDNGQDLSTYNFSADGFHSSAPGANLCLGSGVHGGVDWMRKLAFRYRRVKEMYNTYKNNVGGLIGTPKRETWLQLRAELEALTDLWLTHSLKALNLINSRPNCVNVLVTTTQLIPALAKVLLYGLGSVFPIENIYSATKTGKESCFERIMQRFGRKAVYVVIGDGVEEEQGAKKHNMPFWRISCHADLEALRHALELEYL
# Target sequence (Q15475 whole entry, looked up): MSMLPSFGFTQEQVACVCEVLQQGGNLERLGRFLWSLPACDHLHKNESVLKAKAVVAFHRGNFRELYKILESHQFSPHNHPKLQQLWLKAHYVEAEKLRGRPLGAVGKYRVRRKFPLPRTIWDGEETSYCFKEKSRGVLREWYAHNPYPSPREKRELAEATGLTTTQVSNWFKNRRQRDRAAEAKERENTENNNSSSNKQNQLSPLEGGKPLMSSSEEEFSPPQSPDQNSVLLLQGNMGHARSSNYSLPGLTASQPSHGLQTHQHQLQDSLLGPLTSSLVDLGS
#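 Compounds are tested against tagged Six1 and Eya2 proteins bridged by glutathione donor and nickel acceptor beads; after a one-hour incubation at 37 °C without light, AlphaScreen emission is recorded.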
# A number is an active result; – = inactive; ? = inconclusive; · = no result shown. Unless noted, no stated cut-off is given here; in the data, active means activity change below about -65%; inconclusive means mostly about -30% to -63%; inactive means weaker than that.
SMILES,CCT modulator,CtBP-E1A inh,pAkt inh,Six1-Eya2 inh
Cc1ccc(SCC(=O)Nc2ccc(-c3nc4ccccc4[nH]3)cc2)cc1,–,–,–,–
CCN(CC)S(=O)(=O)c1cccc(C(=O)N/N=C/c2ccc(O)c(O)c2O)c1,–,-93.5,–,-90.7
CN(C)c1nc(N(C)C)nc(N(C#N)CCOc2ccccc2)n1,–,–,-111%,–
COc1ccc(C(=O)C(C)OC(=O)c2nc3nccc(C)n3n2)cc1 (stereo not given),–,–,–,–
CCOC(=O)c1sc(=NC(=O)c2ccc(OC(C)C)cc2)n(C)c1C,-33.8,–,–,–
COC(=O)CSc1nnc(-c2ccc(NS(=O)(=O)c3ccccc3)cc2)o1,–,–,-111%,–
Cc1nccn1CCOc1ccccc1Cl,–,–,–,–
Cc1c(C)c2c(OCC(=O)N3CCC[C@H]3C(=O)O)cc3c(c2oc1=O)CCC(C)(C)O3,–,?,–,-85.2
C/C(=N\Nc1ncnc2sc(C)c(C)c12)c1ccccn1,–,-94.0,–,-73.4
O=c1cc2oc3cc(O)c(O)cc3c(-c3ccccc3[N+](=O)[O-])c-2cc1O,–,·,–,-71.1
Cc1ccc(C(=O)Nc2ccc(S(=O)(=O)N3CCOCC3)cc2)cc1Br,–,–,–,–
O=C(Nc1ccnn1C1CCN(C(=O)Cc2cccc(Cl)c2)CC1)C1CC1,–,–,–,–
COc1ccc(C(=O)Nc2nc3ccccc3[nH]2)cc1S(=O)(=O)N1CCCC1,–,-70,–,?
S=c1[nH]nc(COc2ccccc2)n1Cc1ccccc1,–,–,–,–
CCOc1ccc2[nH]c3c(NCCN(CC)CC)ncnc3c2c1,–,–,–,–
C=CCc1c(OC)ccc2c1c(S(=O)(=O)c1ccc(C)cc1)cn2COC,–,–,–,–
CCOc1ccc(NC(=O)C(=O)NCCN2CCN(S(=O)(=O)c3ccccc3)CC2)cc1,–,–,–,–
C[C@@]12CCC3[C@@](CCC4[C@@]3(C)CCC[C@@]4(C)C(=O)N3CCCCC3)(CC1=O)C2 (stereo not given in full),–,–,–,–
COCCNS(=O)(=O)c1ccc(-c2ccc(Cl)cc2)cc1,-40.0,–,–,–
CC(C)n1nnnc1SCC(=O)c1ccc2c(c1)OCCO2,–,–,–,–
Oc1[nH]c2ccc(Br)cc2c1N=NC(=S)N1CCOCC1,–,?,–,-78.1
COc1ccc([C@H]2CC(=O)C=C(c3ccc(SC)cc3)C2)cc1,–,·,–,–
CC1(C)CC(NC(=O)c2ccccc2NS(=O)(=O)c2ccc(Br)cc2)CC(C)(C)N1,–,–,–,–
CCN1/C(=C2\OC(=S)N(C)C2=O)C=Cc2ccccc21,–,–,–,–
O=C1CN(CC(=O)N2CCCCC2)c2ccccc2O1,–,–,–,–
SMILES,CCT modulator,CtBP-E1A inh,pAkt inh,Six1-Eya2 inh
O=C(NCc1cccc(C(F)(F)F)c1)C1CC2Cn3c(nc4ccccc43)C2N1Cc1ccccc1 (stereo not given),–,–,–,–
CC(C)(C)c1ccc(S(=O)(=O)N2CCN(c3ccccn3)CC2)cc1,–,–,–,–
NC(=O)c1cccc(Nc2nc(C(N)COCc3ccccc3)cs2)n1 (stereo not given),–,?,–,?
O=C(c1cccs1)N1C[C@H](O)[C@@H](n2cc(C3CC3)nn2)C[C@@H]1c1ccccc1,–,–,–,–
CC(C)(C)c1ccc(OCC(O)CN2CCc3ccccc3C2)cc1 (stereo not given),-57,·,–,–
COc1ccc(CC(N)c2csc(Nc3cc(NCCCO)ncn3)n2)cc1 (stereo not given),–,-92.9,–,-90.6
O=C(Oc1ccc(Cl)c2cccnc12)c1ccco1,–,-83,–,-88
Cc1cc(NCCCn2ccnc2)n2nc(C)c(-c3ccccc3)c2n1,–,–,–,–
O=C(Nc1nc2ccccc2[nH]1)c1ccc(F)c(S(=O)(=O)N2CCOCC2)c1,-44,?,–,?
CCOC(=O)CN(C(=O)CSc1nnc2c(n1)[nH]c1ccc(F)cc12)c1ccccc1,–,-70,–,-66
CC(C)C1CC(CCNCc2ccc(N(C)C)cc2)(c2ccccc2)CCO1 (stereo not given),–,?,–,-65
Cc1nn(CC(C)C)c(Cl)c1C(=O)NCC(C)(C)N1CCOCC1,-33.9,–,–,–
O=S(=O)(Nc1cccc(-c2cn3cccnc3n2)c1)c1ccccc1,–,–,–,-83.4
O=C(O)CCN1C(=O)/C(=C\c2ccc(-c3nc4ccccc4s3)o2)SC1=S,–,-75,–,?
COc1cccc(/C=N/NC(=O)c2cc3c(OC)ccc(OC)c3[nH]2)c1O,–,·,–,-68.0
O=C(O)CCCC(=O)Nc1nc(-c2ccc(F)cc2)cs1,–,–,-115%,–
O=C(NNC(=O)c1cc(Cl)ccc1O)c1cccc(S(=O)(=O)N2CCOCC2)c1,–,?,–,?

# High-throughput results as filed in PubChem.
